Experimental data as given in PubChem BioAssay AID1159580 (chemical genetic matrix, 2015).
In all, about 5,500 compounds went through this assay and about 2,000 (36%) were called active. Roughly 18% stayed inconclusive and do not appear here. No stated cut-off is given here; in the data, active means normalized growth mostly below about 0.91 (no sharp cut-off); inconclusive means no clear call, values can overlap the other calls; inactive means mostly above about 0.92. Some of the results follow.

Assay: chemical genetic growth profiling, strain panel (AID 1159580);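 further: tested at 20 µM; growth read once vehicle control cultures reached saturation at 30 °C; 1 = growth at the plate median or of vehicle wells; lower values mean less growth of the strain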
Details: growth OD

Measured: normalized growth

COc1ccc2c(c1)CCC1C2CCC2(C)C1C[C@@H](O)C2O (stereo not given in full)
active: S. cerevisiae deletion strains, locus YLR262C, strain YPT6 (second series), active compounds read low 0.755 | S. cerevisiae deletion strains, locus YLR320W, strain mms22, active compounds read low 0.876 | S. cerevisiae deletion strains, locus YNL071W, strain lat1, active compounds read low 0.833
inactive: S. cerevisiae deletion strains, locus YJL187C, strain SWE1, active compounds read low 0.991 | S. cerevisiae deletion strains, locus YJR043C, strain POL32, active compounds read low 0.999 | S. cerevisiae deletion strains, locus YJR075W, strain HOC1, active compounds read low 0.982 | S. cerevisiae deletion strains, locus YKL009W, strain mrt4, active compounds read low 0.948 | S. cerevisiae deletion strains, locus YKL068W, active compounds read low 1 | S. cerevisiae deletion strains, locus YKL085W, strain MDH1 (second series), active compounds read low 0.997 | S. cerevisiae deletion strains, locus YKL085W, strain MDH1, active compounds read low 0.997 | S. cerevisiae deletion strains, locus YKL160W, strain elf1, active compounds read low 0.958 | S. cerevisiae deletion strains, locus YKL190W, strain CNB1, active compounds read low 1.01 | S. cerevisiae deletion strains, locus YKR001C, strain vps1, active compounds read low 0.956 | S. cerevisiae deletion strains, locus YKR026C, strain gcn3, active compounds read low 0.994 | S. cerevisiae deletion strains, locus YKR091W, strain srl3, active compounds read low 0.997 | S. cerevisiae deletion strains, locus YLL001W, strain dnm1, active compounds read low 0.966 | S. cerevisiae deletion strains, locus YLL026W, active compounds read low 0.974 | S. cerevisiae deletion strains, locus YLL041C, strain sdh2, active compounds read low 0.982 | S. cerevisiae deletion strains, locus YLR027C, strain aat2, active compounds read low 0.974 | S. cerevisiae deletion strains, locus YLR039C, strain RIC1, active compounds read low 0.947 | S. cerevisiae deletion strains, locus YLR058C, strain SHM2, active compounds read low 1 | S. cerevisiae deletion strains, locus YLR102C, strain apc9, active compounds read low 0.99 | S. cerevisiae deletion strains, locus YLR221C, strain rsa3, active compounds read low 0.929 | S. cerevisiae deletion strains, locus YLR258W, strain gsy2, active compounds read low 0.965 | S. cerevisiae deletion strains, locus YLR262C, strain YPT6, active compounds read low 0.943 | S. cerevisiae deletion strains, locus YLR268W, strain sec22, active compounds read low 0.973 | S. cerevisiae deletion strains, locus YLR330W, strain CHS5, active compounds read low 1.01 | S. cerevisiae deletion strains, locus YLR342W, strain FKS1 (second series), active compounds read low 0.912 | S. cerevisiae deletion strains, locus YLR342W, strain FKS1, active compounds read low 0.947 | S. cerevisiae deletion strains, locus YLR357W, strain rsc2, active compounds read low 0.987 | S. cerevisiae deletion strains, locus YLR370C, strain arc18, active compounds read low 1 | S. cerevisiae deletion strains, locus YLR371W, strain rom2, active compounds read low 0.985 | S. cerevisiae deletion strains, locus YLR384C, strain iki3, active compounds read low 1.01 | S. cerevisiae deletion strains, locus YLR418C, strain cdc73, active compounds read low 0.894 | S. cerevisiae deletion strains, locus YML016C, strain PPZ1, active compounds read low 1.01 | S. cerevisiae deletion strains, locus YML032C, strain rad52, active compounds read low 0.972 | S. cerevisiae deletion strains, locus YML120C, strain ndi1, active compounds read low 0.998 | S. cerevisiae deletion strains, locus YML124C, strain tub3, active compounds read low 0.998 | S. cerevisiae deletion strains, locus YMR058W, strain fet3, active compounds read low 0.968 | S. cerevisiae deletion strains, locus YMR078C, strain ctf18, active compounds read low 0.992 | S. cerevisiae deletion strains, locus YMR125W, strain sto1, active compounds read low 1.01 | S. cerevisiae deletion strains, locus YMR129W, active compounds read low 1.01 | S. cerevisiae deletion strains, locus YMR205C, strain PFK2, active compounds read low 0.964 | S. cerevisiae deletion strains, locus YMR223W, strain ubp8, active compounds read low 0.965 | S. cerevisiae deletion strains, locus YMR231W, strain pep5, active compounds read low 0.998 | S. cerevisiae deletion strains, locus YMR307W, strain GAS1, active compounds read low 0.782 | S. cerevisiae deletion strains, locus YNL067W, strain RPL9B, active compounds read low 0.979 | S. cerevisiae deletion strains, locus YNL128W, strain TEP1, active compounds read low 0.992 | S. cerevisiae deletion strains, locus YNL209W, strain ssb2, active compounds read low 1 | S. cerevisiae deletion strains, locus YNL233W, strain BNI4, active compounds read low 0.989 | S. cerevisiae deletion strains, locus YNL248C, strain rpa49, active compounds read low 0.979 | S. cerevisiae deletion strains, locus YNL250W, strain rad50, active compounds read low 0.983 | S. cerevisiae deletion strains, locus YNL271C, strain bni1, active compounds read low 0.983 | S. cerevisiae deletion strains, locus YNL298W, strain CLA4, active compounds read low 0.966 | S. cerevisiae deletion strains, locus YNL307C, strain MCK1, active compounds read low 0.967 | S. cerevisiae deletion strains, locus YNL322C, strain KRE1 (second series), active compounds read low 1.01 | S. cerevisiae deletion strains, locus YNR049C, strain mso1, active compounds read low 1.01 | S. cerevisiae deletion strains, locus YNR052C, strain pop2, active compounds read low 0.987 | S. cerevisiae deletion strains, locus YOL006C, strain TOP1, active compounds read low 0.902 | S. cerevisiae deletion strains, locus YOL012C, strain htz1 0.926 | S. cerevisiae deletion strains, locus YOL147C, strain pex11, active compounds read low 1 | S. cerevisiae deletion strains, locus YOR001W, strain rrp6, active compounds read low 0.986 | S. cerevisiae deletion strains, locus YOR061W, strain CKA2, active compounds read low 1.01 | S. cerevisiae deletion strains, locus YOR069W, strain VPS5, active compounds read low 1.01 | S. cerevisiae deletion strains, locus YOR070C, strain gyp1, active compounds read low 0.998 | S. cerevisiae deletion strains, locus YOR080W, strain dia2, active compounds read low 1 | S. cerevisiae deletion strains, locus YOR083W, strain WHI5, active compounds read low 0.914 | S. cerevisiae deletion strains, locus YOR106W, strain vam3, active compounds read low 0.916 | S. cerevisiae deletion strains, locus YOR136W, strain idh2, active compounds read low 0.997 | S. cerevisiae deletion strains, locus YOR144C, strain elg1, active compounds read low 0.995 | S. cerevisiae deletion strains, locus YOR184W, strain ser1, active compounds read low 0.945 | S. cerevisiae deletion strains, locus YOR265W, strain rbl2, active compounds read low 0.999 | S. cerevisiae deletion strains, locus YOR270C, strain vph1, active compounds read low 1.11 | S. cerevisiae deletion strains, locus YOR290C, strain snf2, active compounds read low 0.94 | S. cerevisiae deletion strains, locus YOR316C, strain cot1, active compounds read low 0.991 | S. cerevisiae deletion strains, locus YPL051W, strain arl3, active compounds read low 0.941 | S. cerevisiae deletion strains, locus YPL078C, strain atp4, active compounds read low 0.929 | S. cerevisiae deletion strains, locus YPL106C, strain sse1, active compounds read low 1.03 | S. cerevisiae deletion strains, locus YPL240C, strain hsp82, active compounds read low 1.01 | S. cerevisiae deletion strains, locus YPR119W, strain clb2, active compounds read low 0.991 | S. cerevisiae deletion strains, locus YPR141C, strain kar3, active compounds read low 0.993 | S. cerevisiae deletion strains, locus YPR163C, strain tif3, active compounds read low 0.985 | S. cerevisiae deletion strains, locus YPR167C, strain met16, active compounds read low 0.991 | S. cerevisiae deletion strains, strain wtn01, active compounds read low 0.978 | S. cerevisiae strains, strain wild type, active compounds read low 1.01
